From article PMC4552634, “A New Set of Chemical Starting Points with Plasmodium falciparum Transmission-Blocking Potential for Antimalarial Drug Discovery” (PLoS ONE, 2015)
Hit rate of the full screen: of about 13,000 compounds, about 3,200 (25%) showed an effect of 50% or more. This is one part of the list.

Tested on: P. falciparum stage V gametocytes
Set-up: BacTiter-Glo ATP luminescence viability of purified stage V gametocytes in 384-well plates, per cent inhibition versus DMSO
Details: 48 h, 5 µM; inhibitor

SMILES | % Inhibition [%]
O=C(NCc1cccs1)[C@H](Cc1ccccc1)Nc1ccnc(NCC2CCCCC2)n1 [TCMDC-134708] | -6.926
OC(CNCc1ccco1)Cn1c2ccc(Br)cc2c2cc(Br)ccc21 (stereo not drawn) [TCMDC-124071] | 6.388
CC(C)CN1CCC(COc2ccc3ncn(-c4cc(O[C@H](C)c5ccccc5C(F)(F)F)c(C(N)=O)s4)c3c2)CC1 [TCMDC-135856] | 86.18
CC1CN(c2cnn(Cc3cccc(NC(=O)Nc4cccc(C(F)(F)F)c4)c3)c(=O)c2Cl)CC(C)N1 (stereo not shown) [TCMDC-141933] | -18.84
CCc1ccc(NC(=O)N(CCCN2CCN(C)CC2)Cc2csc(-c3ccc(CNCc4ccccc4)cc3)n2)cc1 [TCMDC-141641] | 9.107
O=C(Nc1cccc(CN2CCCN(Cc3ncc[nH]3)CC2)c1)c1ccc2ccccc2c1 [TCMDC-141856] | 45.36
Cc1nc2c(c(C)nn2C(C)(C)C)c(C)c1CCC(=O)Nc1ccc(CN2CCCC2)cc1 [TCMDC-124397] | -7.615
Cc1nc2nc(N)nc(N)c2c(C)c1Cc1cccc(F)c1 [TCMDC-137652] | -9.941
Cc1cc(N[C@@H](Cc2ccccc2)C(=O)NC2CCCC2)nc(NCCc2cccs2)n1 [TCMDC-134811] | 53.29
CCN(CC)CCN(CCCc1ccc(-c2ccc(C(F)(F)F)cc2)cc1)C(=O)Cn1c(CCc2cccc(F)c2F)nc(=O)c2c1CCC2 [TCMDC-140984] | 42.45
O=C(NC1CC1)c1ccc(N2CCC(Oc3ccc(F)cc3)CC2)nc1 [TCMDC-134053] | 8.582
O=C(N[C@H]1CCN(Cc2ccc(OCCN3CCCC3)c3ccccc23)C1)c1ccc(Cl)c(Cl)c1 [TCMDC-140268] | 76.23
Cc1cccc2nc(-c3cccc(-c4ccc(NC(=O)NC5CC5c5ccccc5)cc4)c3)[nH]c12 (stereo not shown) [TCMDC-133252] | -20.42
Nc1nc(N)c2cc(Cc3ccccc3Cl)cnc2n1 [TCMDC-137918] | -87.91
Cc1nn(-c2ccccc2)c2nc(-c3ccccc3)cc(C(=O)N3CCOCC3)c12 [TCMDC-124527] | -18.66
CCN(CC)c1ccc(C=CC(=O)NCCN2CCC(N(C)C3CCCCC3C)CC2)cc1 (stereo not shown) [TCMDC-124445] | -34.59
Cc1cccc2[nH]c(-c3cccc(-c4cccc(NC(=O)Nc5ccccc5)c4)c3)nc12 [TCMDC-133152] | -23.55
Cc1[nH]c(C)c(-c2ccc(Oc3cccc(Cl)c3)cc2)c(=O)c1Cl [TCMDC-137395] | 75.57
CCCCc1ccc(C(=O)Nc2ccc3nc(N4CCN(CC)CC4)cc(C)c3c2)cc1 [TCMDC-125578] | -16.83
CN1CCCCC1CCc1cc(C(=O)Nc2ccc(-c3ccc(O)cc3)cc2)ccc1O (stereo not shown) [TCMDC-132103] | -69.36
COc1cc2ncnc(NCCc3ccccc3Cl)c2cc1OC [TCMDC-139495] | 5.438
Cc1cc(C)c(C)c(S(=O)(=O)N2CCCCC(c3ccc(F)c(F)c3)=N2)c1C [TCMDC-135419] | -64.55
COc1ccc(Nc2ncc3c(-c4cccc(NC(=O)Cc5ccc(O)cc5)c4)c[nH]c3n2)cc1OC [TCMDC-135248] | -43.02
O=c1cc(NCCCNCc2ccc(Cl)c(Cl)c2)[nH]c2cc(Cl)ccc12 [TCMDC-139401] | 50.55
COCCNCc1cccc(-c2ccccc2CN(C(=O)Nc2ccccc2)C2CCN(Cc3ccccc3)CC2)c1 [TCMDC-140579] | 41.2

SMILES | % Inhibition [%]
Cc1cccc(CN2CCCN(Cc3ccc(C(=O)Nc4ccc(C)c(F)c4)cc3)CC2)c1 [TCMDC-136396] | -4.425
Cc1[nH]c2ccc(-c3ccccc3)cc2c(=O)c1Br [TCMDC-135426] | 61.46
CCCCCC(=O)NCC(NCCCNc1cc(=O)c2ccccc2[nH]1)c1cc(Br)cc(Br)c1 (stereo not shown) [TCMDC-140316] | 24.17
O=C(Cc1ccccc1)NC(c1ccco1)c1cc(Cl)c2cccnc2c1O (stereo not shown) [TCMDC-125561] | -24.24
c1ccc(-c2cccnn2)cc1 [TCMDC-123929] | -43.62
Cc1ccc(O)cc1Nc1ccnc2cc(-c3csc(CN(C)CCN(C)C)n3)ccc12 [TCMDC-138458] | 49.52
Fc1ccc(NC(=S)NCCc2ccccc2)cc1 [TCMDC-123847] | -9.114
CCCOc1ccc(C(=O)Nc2nonc2-c2ccc(OC)c(OC)c2)cc1 [TCMDC-125471] | 84.04
COc1cc2nc(Nc3ccc4c(c3)OCCO4)nc(N)c2cc1OC.Cl [TCMDC-131882] | -45.81
CN1CCN(c2cc3c(Nc4ccc5c(cnn5Cc5ccccc5)c4)ncnc3cn2)CC1 [TCMDC-137767] | 5.484
NS(=O)(=O)c1cncc(-c2ccc3nccc(-c4cn[nH]c4)c3n2)c1 [TCMDC-134293] | 66.05
CN1CCN(CCCN(Cc2ccc(-c3ccc(CNCCc4ccccc4)cc3)cc2)C(=O)c2cccs2)CC1 [TCMDC-140752] | 86.87
COc1cccc(CCNCCCCCCNCCc2ccc(Cl)cc2)c1 [TCMDC-131284] | 113.2
CS(=O)(=O)c1ccc(Nc2ncc(-c3ccc(S(C)(=O)=O)cc3)c(OCC(F)(F)F)n2)cc1 [TCMDC-138524] | 24.49
Cc1ccc(-c2nc3ccc(C(=O)NC4CCN(Cc5ccccc5)CC4)cc3[nH]2)cc1 [TCMDC-133073] | 5.058
NC1CCN(Cc2ccc(-c3cccc(-c4nc5ccc(F)cc5[nH]4)c3)cc2)C1 (stereo not shown) [TCMDC-133838] | 61.76
COCCNC(=O)c1ccc(OC2CCN(CC(C)=Cc3ccccc3)CC2)c(Cl)c1 [TCMDC-124691] | 9.67
CC(=O)N1CCN(c2ccc(NC(=O)c3oc(-c4ccccc4)nc3C(F)(F)F)cn2)CC1 [TCMDC-135142] | -12.47
Cc1c(CCNC(=O)CCCN2CC(C)CC(C)C2)c2ccccc2n1C (stereo not shown) [TCMDC-131457] | 10.13
CCOc1cc(C(C)C)ccc1C1CCN(CCCCNC(=O)c2ccc(NC(=O)c3ccc(Cl)cc3)cc2)CC1 [TCMDC-138385] | 20.72
CCC(Cc1ccccc1)c1cc(O)c(Cc2ccc(-c3ccccc3)cc2)c(=O)o1 (stereo not shown) [TCMDC-140730] | -3.123
Cc1[nH]c(C)c(-c2ccc(-c3cccc(OC(F)(F)F)c3)nc2)c(=O)c1Cl [TCMDC-136286] | 5.058
CS(=O)(=O)c1ccc(CNCc2ccc(-c3ccc(-c4nc5cc(C(F)(F)F)ccc5[nH]4)cc3)cc2)cc1.O=C(O)C(F)(F)F [TCMDC-132901] | -22.07
CCN(CC)CCNc1c2ccc(Cl)cc2nc2ccc(OC)nc12 [TCMDC-137937] | -10.21
O=[N+]([O-])c1cccc(C(Nc2ccccn2)c2ccc3cccnc3c2O)c1 (stereo not shown) [TCMDC-125725] | 107

SMILES | % Inhibition [%]
NC(=O)CN1CC=C(c2c[nH]c3ccc(Br)cc23)CC1 [TCMDC-131969] | -24.55
CN(c1ccccc1C(=O)Nc1ccccc1Oc1ccccc1)S(=O)(=O)c1ccccc1 [TCMDC-125092] | -61.36
Cc1cccc(CNc2nc(C)cc(N[C@@H](Cc3ccccc3)C(=O)NCCOc3ccccc3)n2)c1 [TCMDC-134888] | 18.91
O=C1CCCC1Sc1nc2ccccc2c(=O)n1-c1ccc(Cl)c(Cl)c1 (stereo not shown) [TCMDC-125029] | -36.37
Cc1cc(-c2ncc[nH]2)ccc1-c1ccc(C(=O)N2CCc3cc4c(cc32)C2(CCN(C)CC2)CO4)cc1 [TCMDC-139079] | -8.812
Cc1ccc2nc(NC#N)[nH]c2c1 [TCMDC-131394] | 6.156
COc1ccc(-c2ccc(Nc3cccc(S(=O)(=O)CCN4CCC(CCN(C)C)CC4)c3)nc2)cn1 [TCMDC-134376] | 26.53
Cc1c(NCCCNCc2cc(Cl)cc(Cl)c2Cl)[nH]c2ccccc2c1=O [TCMDC-139498] | -59.03
CC(=O)Nc1ccc(CN2CCC(NC(=O)c3cc(-c4ccc(N(C)C)cc4)cs3)C2)cc1 (stereo not shown) [TCMDC-134477] | 92.99
COc1cc(Nc2nc(N)n(C(=O)c3ccc4c(c3)OCO4)n2)cc(OC)c1OC [TCMDC-136737] | -65.07
COc1cccc(CCNc2nc(NCc3ccccc3)c3cc(OC)c(OC)cc3n2)c1 [TCMDC-135267] | 71.62
CCCCN1C(=O)C(c2ccccc2)(c2ccccc2)N=C1N [TCMDC-142007] | 12.88
CN1CCCC(CN2CCN(Cc3ccc(-c4ccc(-c5nc6ccc(F)cc6[nH]5)s4)cc3)CC2)C1 (stereo not shown) [TCMDC-133892] | 66.7
Cc1noc(C)c1-c1ccc2c(Nc3ccccc3C(C)(C)C)c(C(=O)NCc3ccc4c(c3)OCO4)cnc2c1.Cl [TCMDC-136353] | 56.26
COc1ccc(-c2ccc(NC(=O)c3cccc(F)c3)cc2)cc1CNC(C)C [TCMDC-132529] | -9.819
C=CCN(C(=O)c1ccc(Cl)c([N+](=O)[O-])c1)c1nc(-c2ccccc2)cs1 [TCMDC-124436] | 137
COc1ccc(N2C(N)=NC(N)=NC2(C)C)cc1OC [TCMDC-124282] | 18.93
C=CC[C@H](NC(=O)c1ccc(NS(=O)(=O)c2ccc3nc(N)[nH]c(=O)c3c2)cc1)C(=O)OCCCC [TCMDC-137699] | 10.92
CN(Cc1cccc(O)c1)C1CCN(c2cc(NC(=O)c3ccc(F)cc3)ccn2)C1 (stereo not drawn) [TCMDC-134955] | -27.34
COC(=O)C1=CNC=C(C(=O)OC)C1c1ccc(Cl)c([N+](=O)[O-])c1 [TCMDC-125154] | -60.53
CNCCNCc1ccc(-c2ccc(-c3nc4ccc(C(F)(F)F)cc4[nH]3)cc2)cc1 [TCMDC-132833] | 32.25
CCN1CCC(N2CCC(C(=O)Nc3cccc(-c4cccc(Cl)c4)c3)CC2)CC1 [TCMDC-124650] | 24.3
Cc1ccc(-c2cc(C(=O)Nc3ccc(S(=O)(=O)N(C)Cc4ccccc4)cc3)[nH]n2)c(O)c1 [TCMDC-125181] | -25.99
